Rows were chosen to be rich in hits. Some 4.1% of all compounds tested hit in one or more screens of this group.
DAX1 inh-1: DAX1 (NR0B1) inhibitors on StAR promoter, primary screen, cell-based, luminescence, SF-1 (NR5A1), full-length DAX-1 | HEK293T StAR-luciferase reporter, SF-1/DAX-1 repression relief | inhibition, % at 6.8 µM | actives 1.1% (n = 370,000);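 active = inhibition above the mean over all tested compounds plus 3 SD, cut at about 3.6% in these data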;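 also: 0% = DAX-1 cells with DMSO and 100% = cells lacking DAX-1 with DMSO; higher inhibition means more luminescence from relief of DAX-1 repression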
hgDAF-12 ag: H. glycines DAF-12 receptor agonists, primary screen, cell-based, luminescence, HEK293, GAL4 fusion, UAS-luciferase; Nuclear hormone receptor DAF-12 (Heterodera glycines), GAL4 fusion; HEK293 GAL4-hgDAF12 UAS-luciferase reporter, agonist luminescence; normalized to butyrate control; activation, % at 6.8 µM; actives 1.8% (n = 370,000); AID 687014, 2013;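 active = activation above a cutoff set at the mean of all screened compounds plus 3 SD, cut at about 10% in these data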;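 also: 0% = DMSO wells and 100% = sodium butyrate wells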
DAX1 inh-2: DAX1 (NR0B1) inhibitors, primary screen, cell-based, HEK293, Gal4-DAX1, luciferase luminescence. Nuclear receptor subfamily 0 group B member 1 (Homo sapiens), P51843. HEK293 Gal4-DAX1 luciferase reporter. inhibition, % at 6.75 µM. actives 0.99% (n = 340,000). AID 504766, 2011;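 active = inhibition above the mean over all tested compounds plus 3 SD, cut at about 4.2% in these data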;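 also: 0% = DAX1-transfected cells with DMSO and 100% = empty-vector control cells with DMSO; inhibition shows as a rise in luminescence from relieved DAX1 repression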
hcDAF-12 act: H. contortus DAF-12 nuclear receptor activators, primary screen, cell-based, luminescence, HEK293, lit1-tk-luc reporter; HEK293 hcDAF-12 lit1-tk-luc reporter; 0% DMSO, 100% Δ7-dafachronic acid; activation, % at 6.8 µM; actives 1.4% (n = 370,000);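 active = activation above the mean of all tested compounds plus 3 SD, cut at about 5.5% in these data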;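 also: 100% = response to 3 µM Δ7-dafachronic acid high control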
ssDAF-12 act: S. stercoralis DAF-12 nuclear receptor activators, primary screen, cell-based, luminescence, HEK293, GRIP1 co-expression, lit1-tk-luc; HEK293 ssDAF-12/GRIP1 lit1-tk-luc reporter; % of 3 µM dafachronic acid response; actives 1% (n = 370,000); activation, % at 6.8 µM; Nuclear hormone receptor DAF-12 (Strongyloides stercoralis);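 active = activation above the mean over all tested compounds plus 3 SD, cut at about 0.9% in these data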;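 also: 0% = DMSO-only wells and 100% = 3 µM delta7-dafachronic acid wells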
LXR ag: LXR agonists, Gal4 luciferase reporter, confirmation, counter-screen for hcDAF-12 agonist project, cell-based, luminescence, HEK293, H. contortus campaign; 3,400 tested, under 10 active; shares compounds with hcDAF-12 act; activation, % at 6.8 µM; AID 743027, 2013; HEK293 Gal4-LXR tk-luc reporter, 24 h; normalized: DMSO 0%, positive control 100%;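 active = mean percent activation of the reporter above a cutoff set as the average over tested compounds plus their standard deviation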
Target sequence (P55055 whole entry, looked up, the tested form may be a part): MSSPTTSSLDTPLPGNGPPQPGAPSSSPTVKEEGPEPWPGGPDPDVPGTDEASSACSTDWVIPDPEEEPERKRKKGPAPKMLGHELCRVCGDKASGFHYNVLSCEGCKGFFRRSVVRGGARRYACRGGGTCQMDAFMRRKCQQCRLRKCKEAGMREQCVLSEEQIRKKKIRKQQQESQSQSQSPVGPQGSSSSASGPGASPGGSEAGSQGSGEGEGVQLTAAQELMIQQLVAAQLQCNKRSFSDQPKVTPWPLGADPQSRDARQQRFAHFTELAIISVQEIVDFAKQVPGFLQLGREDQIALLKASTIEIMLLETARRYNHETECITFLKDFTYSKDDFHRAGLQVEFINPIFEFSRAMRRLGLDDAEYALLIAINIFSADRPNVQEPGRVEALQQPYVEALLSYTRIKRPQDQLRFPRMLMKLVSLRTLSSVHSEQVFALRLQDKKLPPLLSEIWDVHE
hcDAF12 ag: H. contortus DAF-12 receptor agonists, confirmation, cell-based, luminescence, HEK293, lit1-tk-luc, triplicate; shares compounds with hcDAF-12 act; activation, % at 6.8 µM; actives 61% (n = 3,400); AID 743032, 2013; HEK293 hcDAF-12 lit1-tk-luc reporter; % of Δ7-dafachronic acid response;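 active = mean activation across triplicate tests above the threshold derived from the earlier primary screen, cut at about 5.5% in these data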;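 also: 0% = DMSO only wells and 100% = 3 µM Δ7-dafachronic acid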
Starred values were filed as active, the others as inactive; nt = no result shown.

SMILES	DAX1 inh-1	hgDAF-12 ag	DAX1 inh-2	hcDAF-12 act	ssDAF-12 act	LXR ag	hcDAF12 ag
Cc1cc2ncc(-c3cccs3)nc2cc1C	3	18*	-1	15*	2.1*	3	18*
COc1cccc(CN2CC(C(=O)NCC3CCOCC3)CCC2=O)c1 (configuration not stated)	0	0	0	0	-1	nt	nt
CS(=O)(=O)N1N=C(c2ccccc2)CC1c1ccc2c(c1)OCO2 (configuration not stated)	1	7	2	7.0*	1	0	7.4*
CC(=O)Nc1sc(N/N=C\c2cccc(Cl)c2)nc1-c1cccs1	1	5	1	8.4*	-1	0	7.8*
CCCCCCCCN1C(=O)[C@@H](CC(=O)NCCCN2CCCC2=O)C[C@@]2(C(=O)OC)C1=C[C@H](C1CCCC1)O[C@@H]2C	0	-3	nt	-1	-1	nt	nt
O=C(Cc1ccccc1F)Nc1ccc(S(=O)(=O)N2CCCCC2)cc1	-1	0	0	-1	-1	nt	nt
O=C(CSc1nc2ccccc2[nH]1)N=Nc1c(O)[nH]c2ccccc12	0	3	1	9.1*	0	0	2
O=C(Nc1ccc2c(c1)OCO2)c1ccc2nc([C@@H]3O[C@H](CO)[C@H](O)[C@H](O)[C@H]3O)[nH]c2c1	-1	-2	nt	-1	-1	nt	nt
CCOC(=O)c1sc(NC(=O)c2ccc(C)o2)nc1C	4	11*	1	8.8*	0	1	8.6*
O=[N+]([O-])c1ccc(-c2ccc(C=Nc3cccc4ccccc34)o2)cc1	1	2	0	6.8*	0	0	1
Cc1ccc(C(C(=O)NC(C)(C)C)N(Cc2ccco2)C(=O)Cn2nnc(-c3cccs3)n2)cc1 (configuration not stated)	-1	-1	0	-2	-1	nt	nt
COCCNC(=O)CN1C(=O)NC2(CCOc3ccccc32)C1=O (configuration not stated)	0	0	0	7.2*	-1	0	4
CCOC(=O)c1nn(-c2ccc(C)cc2)cc1C(=O)c1ccccc1	3	13*	3	6.9*	0	1	5.7*
O=C(NCc1ccccc1)C(c1ccncc1)n1c(=O)c(-c2ccco2)nc2ccccc21 (configuration not stated)	1	2	nt	0	-1	nt	nt
O=S(=O)(Cc1cc(-c2ccccc2)no1)c1ccccc1	3	10	-1	0	-1	nt	nt
CC(=O)Nc1cccc(NC(=O)c2cc3ccccc3o2)c1	2	8	2	2	1	nt	nt
Cc1cc(Br)ccc1SCC(=O)OCC(O)=C(C#N)c1nc2ccccc2[nH]1	1	0	0	4	-1	nt	nt
CCN1c2ccccc2NC2C1C(C(C)=O)C(=O)N2c1ccc(Cl)cc1 (configuration not stated)	0	-3	0	8.8*	0	0	0
Cc1csc(NC(=O)c2cccnc2Cl)n1	0	5	3	8.7*	1.1*	1	11*
Cn1c(=O)cc(OCCCC(=O)Nc2cc(C(F)(F)F)ccn2)c2ccccc21	nt	-11	nt	-5	-3	nt	nt
CCCCCn1cnc2sc(-c3ccccc3)cc2c1=O	1	4	0	0	-1	nt	nt
COc1ccc(OCc2cc(C(=O)N3CCCC(CO)C3)no2)c2ccccc12 (configuration not stated)	3	10	1	7.8*	1.4*	1	9.5*
CC(CNC(=O)CCCn1c(=O)c2cccn2c2cccnc21)c1ccccc1 (configuration not stated)	0	-1	0	-1	-1	nt	nt
O=C1c2ccccc2C(=O)C1c1nccc2ccccc12	3	18*	2	27*	4.0*	2	24*
C/C(=N\NC(=O)c1c(Br)c(C)nn1C)c1cccc(NC(=O)c2ccccc2F)c1	0	-1	-1	-1	-2	nt	nt
SMILES	DAX1 inh-1	hgDAF-12 ag	DAX1 inh-2	hcDAF-12 act	ssDAF-12 act	LXR ag	hcDAF12 ag
COc1cc(C(=O)Nc2ccc3c(c2)ncn3C(C)(C)C)cc(OC)c1OC	0	-2	-1	-2	-1	nt	nt
COc1ccc(CNC(=O)Cc2c(C(=O)O)[nH]c3ccccc23)c(OC)c1	0	1	1	6.9*	1.9*	0	2
O=C(NC1CCOc2ccccc21)C1CCCC1 (configuration not stated)	0	-3	0	6.7*	0	0	3
Cn1c(C(=O)Nc2ccc(Cl)cc2)cc2cc(Cl)ccc21	0	4	0	8.3*	0	0	7.9*
Cc1ccc(C(=O)c2cncc(Br)c2)cc1	1	2	2	-1	-1	nt	nt
O=C(O)c1ccc(-c2noc(-c3cccc(Cl)c3)n2)cc1	0	1	0	0	-1	nt	nt
CCn1cc(Br)c(C(=O)NN)n1	3	8	2	6.7*	0	0	2
NC(CCC(=O)O)C12CC3CC(CC(C3)C1)C2 (configuration not stated)	-1	0	-1	1	0	nt	nt
Fc1cccc(-c2nnn3c2nc(Cl)c2ccccc23)c1	1	12*	4	8.3*	1	0	6.4*
CN(C)C=Nc1ccc(Cl)c(Cl)c1	0	2	2	-2	-1	nt	nt
Cc1ccc(NC(=O)c2cc3ccccc3cc2O)cc1	1	10	4.5*	10*	1	1	9.2*
CCOC(=O)[C@]12CCCC=C1N(CCCOC)C(=O)[C@@H]2CC(=O)NCCCN1CCCC1=O	0	2	nt	0	-1	nt	nt
Cc1cnc(NC(=O)CCCc2nc3ccccc3s2)s1	-1	12*	3	10*	5.3*	1	6.9*
O=C(c1cccs1)N1CCc2ccccc21	2	8	2	1	0	nt	nt
COc1ccc(C2CC(=O)C(c3ccc(C(N)=O)cc3)=CN2Cc2ccccc2)cc1 (configuration not stated)	0	-4	nt	-1	-1	nt	nt
Cc1occc1C(=O)N/N=C/C(Br)=C\c1ccccc1	2	11*	4	8.8*	1	2	4
COC(C(=O)Nc1ccc(Br)cc1F)c1ccccc1 (configuration not stated)	-1	-1	1	-1	-2	nt	nt

Screening data: PubChem BioAssay, The Scripps Research Institute Molecular Screening Center
